Inconclusive results are not listed. The source made the active and inactive calls. The call rests on the fitted dose curve; in most records, active means well fitted curve in the direction sought with a large enough effect; inconclusive means small, poorly fitted or top-dose-only effect, or another doubt; inactive means no such curve, though single readings can be large; an effect the other way counts as inactive or inconclusive.
Potency means the concentration at half of the fitted maximal effect.

The first assay is described as follows: qHTS of pediatric cancer cell lines to identify multiple opportunities for drug repurposing: Confirmatory screen for SK-N-MC cells (AID 1347111).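 Further: cells exposed to compound for 48 h before the readout; nearly all actives have a fitted effect of over 70% in size.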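 On activity change, negative = cytotoxic: plate controls were DMSO for no effect and bortezomib for full effect.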 Particulars: SK-N-MC cell viability; series mostly up to 45.9 µM; activity change, negative = cytotoxic: at the top concentration. Summed up: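 Metabolically active cells were quantified by ATP-dependent luminescence (CellTiter-Glo, 15 min at room temperature) following 48 h treatment. Cells had been plated at 500-1,000 per well and settled for 5 h beforehand.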
Regarding `COc1cc2nc(N3CCCN(C)CC3)nc(NC3CCN(Cc4ccccc4)CC3)c2cc1OC`, the Potency is 3.69 µM (active).
For `CCC(=O)O[C@]1(C(=O)SCF)[C@H](C)C[C@H]2[C@@H]3C[C@H](F)C4=CC(=O)C=C[C@]4(C)[C@@]3(F)[C@@H](O)C[C@@]21C`, the “activity change, negative = cytotoxic” value was 2.84% (inactive).
`NC(=O)c1cccnc1`: the Potency is 14.7 µM (active).
Still for that read-out and setting: then `COC(=O)Nc1nc2ccc(S(=O)c3ccccc3)cc2[nH]1` (configuration not stated), with 1.47 µM (active); and `CNCC[C@H](Oc1cccc2ccccc12)c1cccs1`, with 6.57 µM (active).
In the case of `CN(C)c1ccc(C(=C2C=CC(=[N+](C)C)C=C2)c2ccc(N(C)C)cc2)cc1`, the Potency is 0.737 µM (active).
Regarding `COc1ccc(C(=O)CC(=O)c2ccc(C(C)(C)C)cc2)cc1`, the Potency is 26.1 µM (active).
Turning to `Oc1c(Cl)cc(Cl)c2cccnc12`, the Potency was 13.1 µM (active).
As to `COc1cc2c(Nc3ccc(Br)cc3F)ncnc2cc1OCC1CCN(C)CC1`, the “activity change, negative = cytotoxic” value is 5.65% (inactive).
Regarding `CNS(=O)(=O)CCc1ccc2[nH]cc(C3CCN(C)CC3)c2c1`, the Potency was 4.14 µM (active).
As for `S=P(N1CC1)(N1CC1)N1CC1`, the Potency was 3.69 µM (active).
`Nc1nc(F)nc2c1ncn2[C@@H]1O[C@H](CO)[C@@H](O)[C@@H]1O`: the Potency was 0.465 µM (active).
The same measure, in the same setting: then `CCOC(=O)[C@H](CCc1ccccc1)N[C@H]1CS[C@H](c2cccs2)CN(CC(=O)O)C1=O`, with 9.27 µM (active).

The nature of a further assay: qHTS of pediatric cancer cell lines to identify multiple opportunities for drug repurposing: Confirmatory screen for BT-12 cells (AID 1347112). Further: nearly all actives have a fitted effect of over 55% in size. On activity change, negative = cytotoxic: on the % scale 0 is the no-effect control and ±100 the full control effect. Particulars: BT-12 rhabdoid tumor cells, viability; series mostly up to 45.9 µM; activity change, negative = cytotoxic: at the top concentration. The method, boiled down:
(§1)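 Cells (500-1,000/well) in growth media were settled 5 h at 37 degrees C, then given compounds for 48 h. Viability was read as CellTiter-Glo luminescence. Primary runs used MIPE at 11 points (0.78 nM-46 µM) and NPC at 8 points (0.59 nM-46 µM); follow-ups used 11 points.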
On to `CCC(=O)O[C@]1(C(=O)SCF)[C@H](C)C[C@H]2[C@@H]3C[C@H](F)C4=CC(=O)C=C[C@]4(C)[C@@]3(F)[C@@H](O)C[C@@]21C`, for which the “activity change, negative = cytotoxic” value was -11.2% (inactive).
On to `N=C(N)c1ccc(OCCCCCOc2ccc(C(=N)N)cc2)cc1`, for which the Potency was 3.29 µM (active).
For `CNCC[C@H](Oc1cccc2ccccc12)c1cccs1`, the “activity change, negative = cytotoxic” value is -3.89% (inactive).
Regarding `CN(C)c1ccc(C(=C2C=CC(=[N+](C)C)C=C2)c2ccc(N(C)C)cc2)cc1`, the Potency was 2.33 µM (active).
On to `COc1ccc(C(=O)CC(=O)c2ccc(C(C)(C)C)cc2)cc1`, for which the “activity change, negative = cytotoxic” value is -7.35% (inactive).
In the case of `COc1cc2c(Nc3ccc(Br)cc3F)ncnc2cc1OCC1CCN(C)CC1`, the “activity change, negative = cytotoxic” value is -3.22% (inactive).
On to `CNS(=O)(=O)CCc1ccc2[nH]cc(C3CCN(C)CC3)c2c1`, for which the “activity change, negative = cytotoxic” value was -3.72% (inactive).
`CCOC(=O)c1ccc(C#Cc2ccc3c(c2)C(C)(C)CCS3)nc1`: the “activity change, negative = cytotoxic” value was 11.9% (inactive).
With `S=P(N1CC1)(N1CC1)N1CC1`, the “activity change, negative = cytotoxic” value was -3.01% (inactive).
Consider `COC(=O)Nc1nc2ccc(C(=O)c3ccccc3)cc2[nH]1`, for which the Potency is 4.14 µM (active).
Consider `CCOC(=O)[C@H](CCc1ccccc1)N[C@H]1CS[C@H](c2cccs2)CN(CC(=O)O)C1=O`, for which the “activity change, negative = cytotoxic” value was -9.87% (inactive).

Another assay is described as follows: qHTS of pediatric cancer cell lines to identify multiple opportunities for drug repurposing: Confirmatory screen for LAN-5 cells (AID 1347113). Further: nearly all actives have a fitted effect of over 65% in size. On activity change, negative = cytotoxicity: on the % scale 0 is the no-effect control and ±100 the full control effect. Particulars: LAN-5 neuroblastoma cell viability; series mostly up to 45.9 µM; activity change, negative = cytotoxicity: at the top concentration. Summed up: as §1
With `CCC(=O)O[C@]1(C(=O)SCF)[C@H](C)C[C@H]2[C@@H]3C[C@H](F)C4=CC(=O)C=C[C@]4(C)[C@@]3(F)[C@@H](O)C[C@@]21C`, the “activity change, negative = cytotoxicity” value was 26.8% (inactive).
For `NC(=O)c1cccnc1`, the “activity change, negative = cytotoxicity” value is -16.2% (inactive).
As for `CN(C)c1ccc(C(=C2C=CC(=[N+](C)C)C=C2)c2ccc(N(C)C)cc2)cc1`, the Potency is 1.17 µM (active).
Regarding `COc1ccc(C(=O)CC(=O)c2ccc(C(C)(C)C)cc2)cc1`, the “activity change, negative = cytotoxicity” value was 22.4% (inactive).
With `Oc1c(Cl)cc(Cl)c2cccnc12`, the Potency is 14.7 µM (active).
Turning to `COc1cc2c(Nc3ccc(Br)cc3F)ncnc2cc1OCC1CCN(C)CC1`, the “activity change, negative = cytotoxicity” value is 5.31% (inactive).
With `CNS(=O)(=O)CCc1ccc2[nH]cc(C3CCN(C)CC3)c2c1`, the “activity change, negative = cytotoxicity” value was 14.4% (inactive).
As to `CCOC(=O)c1ccc(C#Cc2ccc3c(c2)C(C)(C)CCS3)nc1`, the “activity change, negative = cytotoxicity” value was 1.33% (inactive).
In the case of `CCOC(=O)[C@H](CCc1ccccc1)N[C@H]1CS[C@H](c2cccs2)CN(CC(=O)O)C1=O`, the “activity change, negative = cytotoxicity” value is 11.5% (inactive).
On the same count and under the same terms, then `Cc1cccc(N(C)C(=S)Oc2ccc3ccccc3c2)c1`, with 10.4% (inactive).

Another assay is described as follows: qHTS of pediatric cancer cell lines to identify multiple opportunities for drug repurposing: Confirmatory screen for DAOY cells (AID 1347114). Further: nearly all actives have a fitted effect of over 65% in size. On activity change, negative = cytotoxic: on the % scale 0 is the no-effect control and ±100 the full control effect. Particulars: DAOY medulloblastoma cells viability, cytotoxicity qHTS; series mostly up to 45.9 µM; activity change, negative = cytotoxic: at the top concentration. Summed up:
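Viability measured as metabolically active cells via CellTiter-Glo luminescence following 48 hours of compound exposure, 11-point dilutions in confirmatory testing. 500-1,000 cells/well plated 5 hours before dosing; controls were DMSO and 2.3 µM bortezomib.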
As for `COc1cc2nc(N3CCCN(C)CC3)nc(NC3CCN(Cc4ccccc4)CC3)c2cc1OC`, the “activity change, negative = cytotoxic” value was -98% (inactive).
Turning to `NC(=O)c1cccnc1`, the “activity change, negative = cytotoxic” value was 7.48% (inactive).
`COC(=O)Nc1nc2ccc(S(=O)c3ccccc3)cc2[nH]1` (configuration not stated): the Potency was 0.928 µM (active).
As for `N=C(N)c1ccc(OCCCCCOc2ccc(C(=N)N)cc2)cc1`, the Potency was 14.7 µM (active).
With `CN(C)c1ccc(C(=C2C=CC(=[N+](C)C)C=C2)c2ccc(N(C)C)cc2)cc1`, the Potency was 0.737 µM (active).
`COc1ccc(C(=O)CC(=O)c2ccc(C(C)(C)C)cc2)cc1`: the “activity change, negative = cytotoxic” value was -0.234% (inactive).
Regarding `CNS(=O)(=O)CCc1ccc2[nH]cc(C3CCN(C)CC3)c2c1`, the “activity change, negative = cytotoxic” value is -6.7% (inactive).
For the compound `CCOC(=O)c1ccc(C#Cc2ccc3c(c2)C(C)(C)CCS3)nc1`, the “activity change, negative = cytotoxic” value was -2.86% (inactive).
Same read-out and setting: the result for `S=P(N1CC1)(N1CC1)N1CC1` reads -7.87% (inactive).
In the case of `COC(=O)Nc1nc2ccc(C(=O)c3ccccc3)cc2[nH]1`, the Potency is 0.928 µM (active).
In the case of `Nc1nc(F)nc2c1ncn2[C@@H]1O[C@H](CO)[C@@H](O)[C@@H]1O`, the “activity change, negative = cytotoxic” value is -15.2% (inactive).
Take `CCOC(=O)[C@H](CCc1ccccc1)N[C@H]1CS[C@H](c2cccs2)CN(CC(=O)O)C1=O`: the “activity change, negative = cytotoxic” value is 4.16% (inactive).

A further assay can be described thus: qHTS of pediatric cancer cell lines to identify multiple opportunities for drug repurposing: Confirmatory screen for NB-EBc1 cells (AID 1347115).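 Further: cells exposed to compound for 48 h before the viability read; nearly all actives have a fitted effect of over 45% in size.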 On activity change, negative = cytotoxic: on the % scale 0 is the no-effect control and ±100 the full control effect. Particulars: NB-EBc1 neuroblastoma cells, viability (cytotoxicity); series mostly up to 45.9 µM; activity change, negative = cytotoxic: at the top concentration. The method, boiled down: as §1
On to `COc1cc2nc(N3CCCN(C)CC3)nc(NC3CCN(Cc4ccccc4)CC3)c2cc1OC`, for which the “activity change, negative = cytotoxic” value was 3.34% (inactive).
On to `NC(=O)c1cccnc1`, for which the Potency is 10.4 µM (active).
Take `CNCC[C@H](Oc1cccc2ccccc12)c1cccs1`: the “activity change, negative = cytotoxic” value is -20.8% (inactive).
For `CN(C)c1ccc(C(=C2C=CC(=[N+](C)C)C=C2)c2ccc(N(C)C)cc2)cc1`, the Potency is 1.85 µM (active).
Turning to `COc1ccc(C(=O)CC(=O)c2ccc(C(C)(C)C)cc2)cc1`, the “activity change, negative = cytotoxic” value was 8.76% (inactive).
On to `Oc1c(Cl)cc(Cl)c2cccnc12`, for which the Potency was 18.5 µM (active).
As for `COc1cc2c(Nc3ccc(Br)cc3F)ncnc2cc1OCC1CCN(C)CC1`, the “activity change, negative = cytotoxic” value is 9.87% (inactive).
For the compound `CNS(=O)(=O)CCc1ccc2[nH]cc(C3CCN(C)CC3)c2c1`, the “activity change, negative = cytotoxic” value is -8.91% (inactive).
With `CCOC(=O)c1ccc(C#Cc2ccc3c(c2)C(C)(C)CCS3)nc1`, the “activity change, negative = cytotoxic” value was -1.63% (inactive).
As for `CCOC(=O)[C@H](CCc1ccccc1)N[C@H]1CS[C@H](c2cccs2)CN(CC(=O)O)C1=O`, the “activity change, negative = cytotoxic” value was -8.24% (inactive).
Turning to `Cc1cccc(N(C)C(=S)Oc2ccc3ccccc3c2)c1`, the Potency is 18.5 µM (active).

For the origin of these results see PubChem BioAssay (NCATS).
